Measurements: PubChem BioAssay (EPA / NIEHS)
The source made the active and inactive calls. Rule for the calls: active = hit-call score of the fitted dose curve at least 0.9, where 1 is the maximum; inactive = score below 0.9.

How the values were obtained:
Settings in all cases: primary human HUVEC with PBMC; actives raise or lower the signal
[1] = read-out: Interleukin-1 alpha (IL1a), IL1A (gene 3552); assay: BSK_LPS_IL1a: BioMAP Diversity Plus: LPS Assay for Interleukin-1 alpha (IL1a) Biomarker Activity (AID 2283080)
Outline: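 Readout is IL-1a level by ELISA, 24 h post-dose, fitted as gain or loss relative to DMSO. System: LPS-activated human primary co-culture of vascular endothelium and peripheral blood mononuclear cells, with parallel SRB total-protein cytotoxicity.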

[2] = read-out: Monocyte Chemoattractant Protein-1 (MCP1), CCL2 (gene 6347); assay: BSK_LPS_MCP1: BioMAP Diversity Plus: LPS Assay for Monocyte Chemoattractant Protein-1 (MCP1) Biomarker Activity (AID 2283081);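 for AC50: secreted MCP-1 protein quantified by ELISA in culture supernatant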
Outline: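 Secreted MCP-1 read by ELISA at 24 h post-dosing in an LPS-activated co-culture of endothelial cells with peripheral blood mononuclear cells. Fits run in both directions, DMSO as baseline; parallel SRB staining tracks overt cytotoxicity.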

[3] = BSK_LPS_PGE2: BioMAP Diversity Plus: LPS Assay for Prostaglandin E2 (PGE2) Biomarker Activity (AID 2283082);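 for AC50: secreted prostaglandin E2 measured by ELISA in LPS-stimulated co-culture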
Outline: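 HUVEC plus human PBMC co-culture stimulated with LPS; secreted PGE2 quantified by ELISA 24 h after chemical dosing. Activity fitted bidirectionally against DMSO baseline; parallel SRB staining (0.1% SRB after 10% TCA fixation, 560 nm) flags overt cytotoxicity.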

[4] = read-out: Macrophage colony-stimulating factor (MCSF), CSF1 (gene 1435); assay: BSK_LPS_MCSF: BioMAP Diversity Plus: LPS Assay for Macrophage colony-stimulating factor (MCSF) Biomarker Activity (AID 2283083)
Outline: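 Bidirectional fitting against DMSO was applied to M-CSF levels read by ELISA at 24 h post-dose. The system pairs human umbilical vein endothelium with peripheral blood mononuclear cells; parallel SRB staining tracked cytotoxicity.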

[5] = read-out: Tissue Factor, F3 (gene 2152); assay: BSK_LPS_TissueFactor: BioMAP Diversity Plus: LPS Assay for Tissue Factor Biomarker Activity (AID 2283084)
Outline: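 Compound was added to an endothelial cell/PBMC co-culture, and after 24 h tissue factor (CD142) was read by ELISA. Gain or loss of signal was fitted against a DMSO baseline, and parallel SRB staining (560 nm) tracked overt cytotoxicity.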

[6] = read-out: Tumor necrosis factor (Homo sapiens) (UniProt P01375); assay: BSK_LPS_TNFa: BioMAP Diversity Plus: LPS Assay for Tumour Necrosis Factor alpha (TNFa) Biomarker Activity (AID 2283085);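 for AC50: TNFa protein level quantified by ELISA in the co-culture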
Outline: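 Human umbilical vein endothelial cells co-cultured with PBMC and stimulated with LPS. TNFa was measured by ELISA 24 h after chemical dosing, fitted bidirectionally relative to DMSO.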

[7] = read-out: Vascular cell adhesion molecule 1 (VCAM1), VCAM1 (gene 7412); assay: BSK_LPS_VCAM1: BioMAP Diversity Plus: LPS Assay for Vascular cell adhesion molecule 1 (VCAM1) Biomarker Activity (AID 2283086)
Outline: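 Human umbilical vein endothelial cells co-cultured with PBMC and stimulated with LPS; VCAM-1 measured by ELISA 24 h after dosing. Bidirectional curve fitting against DMSO baseline; cytotoxicity tracked in parallel by SRB total-protein staining.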

CD38, CD38 (gene 952) = assay: BSK_SAg_CD38: BioMAP Diversity Plus: SAg Assay for CD38 Biomarker Activity (AID 2283087)
Outline: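 Human HUVEC plus PBMC co-culture stimulated with superantigen; CD38 measured by ELISA 24 h after chemical dosing. Fluorescence read-out, bidirectional fit against DMSO; cytotoxicity tracked in parallel by SRB and Alamar Blue.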

CD40, CD40 (gene 958) = assay: BSK_SAg_CD40: BioMAP Diversity Plus: SAg Assay for CD40 Biomarker Activity (AID 2283088)
Outline: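 CD40 is measured by fluorescence ELISA in an endothelial/PBMC primary human co-culture at 24 h post-dose. Fitting is bidirectional, DMSO baseline. Parallel SRB staining (560 nm) flags cytotoxicity.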

CD69, CD69 (gene 969) = assay: BSK_SAg_CD69: BioMAP Diversity Plus: SAg Assay for CD69 Biomarker Activity (AID 2283089);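 for AC50: cell surface CD69 protein quantified by ELISA with fluorescence detection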
Outline: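 ELISA, fluorescence read-out: CD69 on human umbilical vein endothelial cell + PBMC co-culture, 24 h post-dosing. Gain or loss of signal fitted bidirectionally against DMSO baseline.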

Measured: AC50

Tumor necrosis factor (Homo sapiens), sequence (P01375 whole entry, looked up): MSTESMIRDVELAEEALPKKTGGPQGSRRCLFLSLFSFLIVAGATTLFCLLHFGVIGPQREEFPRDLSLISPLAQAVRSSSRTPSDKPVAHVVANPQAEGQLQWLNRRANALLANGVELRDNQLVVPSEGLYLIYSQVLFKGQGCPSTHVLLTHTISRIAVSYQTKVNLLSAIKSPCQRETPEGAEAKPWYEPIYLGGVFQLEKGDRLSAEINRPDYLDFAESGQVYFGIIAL

Cc1cc2c3c(c1)C(c1ccccc1)=N[C@@H](NC(=O)c1ccncc1)C(=O)N3CC2
inactive: [2] | [3] | [5] | [7]
active: [1] 3.97 µM | [4] 4.6 µM | [6] 7.3 µM | CD38, CD38 (gene 952) 11.8 µM | CD40, CD40 (gene 958) 20 µM | CD69, CD69 (gene 969) 5.02 µM

O=C(O)C(F)(F)C(F)(F)C(F)(F)C(F)(F)C(F)(F)F
inactive: all assays above

Cc1cc(-c2ccc(N)c(C)c2)ccc1N
active: [3] 7.16 µM
inactive: all other assays above

Cc1ccccc1CO[C@@H]1C[C@@]2(C(C)C)CC[C@]1(C)O2
inactive: all assays above

ClC(Cl)=C(c1ccc(Cl)cc1)c1ccc(Cl)cc1
active: [1] 26.6 µM | [2] 35.4 µM | [3] 8.02 µM | [5] 32.3 µM | [6] 31.8 µM | [7] 30.4 µM | CD38, CD38 (gene 952) 33.3 µM | CD40, CD40 (gene 958) 32.5 µM | CD69, CD69 (gene 969) 30.6 µM

CCCN(CCC)N=O
inactive: all assays above

C=CC(=O)NCNC(=O)C=C
inactive: all assays above

O=S(=O)(O)C(F)(F)C(F)(F)C(F)(F)C(F)(F)F
inactive: all assays above

CCC(C)(c1ccc(O)cc1)c1ccc(O)cc1
inactive: [1] | [2] | [5] | [6]
active: [3] 13.3 µM | [4] 20 µM | [7] 20 µM | CD38, CD38 (gene 952) 25.6 µM | CD40, CD40 (gene 958) 20 µM | CD69, CD69 (gene 969) 20 µM

C1CC2OC2CC1C1CO1 (configuration not stated)
inactive: all assays above

CCC(C)c1cc([N+](=O)[O-])cc([N+](=O)[O-])c1O (configuration not stated)
active: [1] 29.2 µM | [2] 15 µM | [3] 6.51 µM | [4] 20 µM | [7] 20 µM | CD38, CD38 (gene 952) 18.7 µM | CD40, CD40 (gene 958) 14.3 µM | CD69, CD69 (gene 969) 12.4 µM
inactive: [5] | [6]

Clc1ccc(C(Cl)(Cl)Cl)cc1
inactive: all assays above

c1cc2ccc3cccc4ccc(c1)c2c34
active: CD38, CD38 (gene 952) 11.5 µM | CD69, CD69 (gene 969) 4.13 µM
not listed: CD40, CD40 (gene 958)
inactive: all other assays above

C[C@]12CCC(=O)C=C1CC[C@@H]1[C@@H]2CC[C@]2(C)C(=O)CC[C@@H]12
inactive: all assays above

Cc1cccc([N+](=O)[O-])c1
inactive: all assays above

N#Cc1ccc(N(CC(N)=O)CC(F)(F)F)cc1C(F)(F)F
inactive: all assays above

ClC1=C(Cl)[C@]2(Cl)[C@@H]3[C@H]4C[C@H]([C@@H]5O[C@H]45)[C@@H]3[C@@]1(Cl)C2(Cl)Cl
active: [6] 4.16 µM | CD40, CD40 (gene 958) 8.47 µM
not listed: [7]
inactive: all other assays above
